± gives the standard deviation of the averaged measurements. The full data set covers some 6,200 targets. This sample favours those with the largest changes.
Tests used:
Experiment in all cases: NP40-soluble protein abundance relative to vehicle (solubility fold change) (ratio); higher = more soluble protein in presence of AMP-PNP
A0A0A0MSG2|J3KNW4|Q14192 = target: T1, A0A0A0MSG2|J3KNW4|Q14192 (UniProt Q14192)
T1 sequence (whole entry): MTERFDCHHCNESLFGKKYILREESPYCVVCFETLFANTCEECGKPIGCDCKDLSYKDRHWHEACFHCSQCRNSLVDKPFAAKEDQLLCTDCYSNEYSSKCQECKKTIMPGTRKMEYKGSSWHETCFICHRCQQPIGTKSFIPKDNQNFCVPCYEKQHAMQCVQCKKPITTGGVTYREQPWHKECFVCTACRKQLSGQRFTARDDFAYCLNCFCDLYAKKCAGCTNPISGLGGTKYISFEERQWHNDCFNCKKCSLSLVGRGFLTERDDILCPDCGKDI
Outline: (§1)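 Jurkat crude lysate prepared with a Dounce homogeniser was treated at eight concentrations spanning 0.1 to 10 mM, 10 min at room temperature then 3 min at 37 °C. Solubilisation with 0.8% NP40 and benzonase and ultracentrifugation preceded TMT labelling of the supernatant for LC-MS/MS. Fold change against the detergent-processed vehicle was determined per replicate from vsn-normalised intensities, across three independent experiments.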

A0A0U1RRH6|O94880 = target: T2, A0A0U1RRH6|O94880 (UniProt O94880)
T2 sequence (whole entry): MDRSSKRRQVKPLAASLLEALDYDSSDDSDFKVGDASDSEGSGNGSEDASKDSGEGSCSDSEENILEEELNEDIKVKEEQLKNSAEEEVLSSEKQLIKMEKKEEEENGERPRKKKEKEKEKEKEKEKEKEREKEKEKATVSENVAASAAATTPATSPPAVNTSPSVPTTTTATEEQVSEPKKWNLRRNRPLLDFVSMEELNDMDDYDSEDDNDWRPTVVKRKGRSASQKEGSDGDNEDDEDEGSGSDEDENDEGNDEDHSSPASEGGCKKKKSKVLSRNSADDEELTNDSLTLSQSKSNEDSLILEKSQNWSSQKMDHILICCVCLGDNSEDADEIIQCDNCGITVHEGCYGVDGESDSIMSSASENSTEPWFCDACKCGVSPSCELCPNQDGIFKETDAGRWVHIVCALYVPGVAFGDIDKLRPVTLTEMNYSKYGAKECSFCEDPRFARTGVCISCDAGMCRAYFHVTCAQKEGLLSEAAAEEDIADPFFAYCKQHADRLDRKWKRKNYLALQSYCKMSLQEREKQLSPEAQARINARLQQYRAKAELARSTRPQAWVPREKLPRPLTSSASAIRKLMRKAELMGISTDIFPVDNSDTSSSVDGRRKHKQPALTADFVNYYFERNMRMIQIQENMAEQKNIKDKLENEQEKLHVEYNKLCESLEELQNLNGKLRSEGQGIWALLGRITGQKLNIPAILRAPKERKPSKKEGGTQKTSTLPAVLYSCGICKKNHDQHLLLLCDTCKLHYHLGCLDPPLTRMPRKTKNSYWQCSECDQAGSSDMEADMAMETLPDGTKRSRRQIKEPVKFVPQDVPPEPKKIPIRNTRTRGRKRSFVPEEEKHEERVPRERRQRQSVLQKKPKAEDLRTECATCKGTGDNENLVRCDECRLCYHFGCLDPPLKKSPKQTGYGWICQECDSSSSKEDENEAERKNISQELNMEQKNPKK
Outline: as §1

ACOX3 = target: T3, ACOX3 (UniProt O15254)
T3 sequence (whole entry): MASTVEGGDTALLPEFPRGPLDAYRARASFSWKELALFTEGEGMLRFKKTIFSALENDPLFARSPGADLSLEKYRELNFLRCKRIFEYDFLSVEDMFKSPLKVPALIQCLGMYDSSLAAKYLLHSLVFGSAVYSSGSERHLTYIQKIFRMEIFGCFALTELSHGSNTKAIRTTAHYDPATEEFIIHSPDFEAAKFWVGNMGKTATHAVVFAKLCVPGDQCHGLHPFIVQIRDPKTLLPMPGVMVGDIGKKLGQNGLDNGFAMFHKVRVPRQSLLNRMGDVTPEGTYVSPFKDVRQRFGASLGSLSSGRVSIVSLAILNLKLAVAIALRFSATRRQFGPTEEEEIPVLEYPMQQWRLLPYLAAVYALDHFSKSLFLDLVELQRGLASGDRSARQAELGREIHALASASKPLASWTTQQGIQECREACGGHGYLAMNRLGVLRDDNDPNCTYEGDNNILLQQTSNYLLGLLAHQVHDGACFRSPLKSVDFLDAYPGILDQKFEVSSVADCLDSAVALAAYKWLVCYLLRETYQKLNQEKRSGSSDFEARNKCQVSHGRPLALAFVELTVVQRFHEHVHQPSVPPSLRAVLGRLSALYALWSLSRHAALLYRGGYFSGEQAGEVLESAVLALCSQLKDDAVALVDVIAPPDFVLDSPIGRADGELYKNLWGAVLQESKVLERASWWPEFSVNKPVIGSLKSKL
Outline: as §1

C9JI46|Q8N3X6|Q8N3X6-3 = target: T4, C9JI46|Q8N3X6|Q8N3X6-3 (UniProt Q8N3X6)
T4 sequence (whole entry): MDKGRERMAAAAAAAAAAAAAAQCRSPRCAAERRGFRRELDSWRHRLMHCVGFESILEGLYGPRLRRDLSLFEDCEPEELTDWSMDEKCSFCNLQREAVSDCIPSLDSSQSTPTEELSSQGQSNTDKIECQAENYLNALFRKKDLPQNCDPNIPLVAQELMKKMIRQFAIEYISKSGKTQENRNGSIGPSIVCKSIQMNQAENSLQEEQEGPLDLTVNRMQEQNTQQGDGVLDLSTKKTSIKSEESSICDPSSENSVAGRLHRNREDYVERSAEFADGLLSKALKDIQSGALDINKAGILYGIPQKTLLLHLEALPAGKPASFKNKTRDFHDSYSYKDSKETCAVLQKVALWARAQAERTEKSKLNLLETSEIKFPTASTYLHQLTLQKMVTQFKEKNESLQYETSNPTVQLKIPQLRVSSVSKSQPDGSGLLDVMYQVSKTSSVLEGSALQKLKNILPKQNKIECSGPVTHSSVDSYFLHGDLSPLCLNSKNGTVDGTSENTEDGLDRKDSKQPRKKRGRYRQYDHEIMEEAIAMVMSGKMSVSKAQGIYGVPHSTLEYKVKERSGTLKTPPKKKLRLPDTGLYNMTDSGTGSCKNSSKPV
Outline: as §1

Nc1ncnc2c1ncn2[C@@H]1O[C@H](COP(=O)(O)OP(=O)(O)NP(=O)(O)O)[C@@H](O)[C@H]1O [adenylyl imidodiphosphate]
NP40-soluble protein abundance (A0A0A0MSG2|J3KNW4|Q14192; concentration: 1mM): 0.991 ± 0.05
NP40-soluble protein abundance (A0A0A0MSG2|J3KNW4|Q14192; concentration: 2mM): 0.988 ± 0.09
NP40-soluble protein abundance (A0A0A0MSG2|J3KNW4|Q14192; concentration: 4mM): 1.02 ± 0.048
NP40-soluble protein abundance (A0A0A0MSG2|J3KNW4|Q14192; concentration: 6mM): 0.966 ± 0.036
NP40-soluble protein abundance (A0A0A0MSG2|J3KNW4|Q14192; concentration: 8mM): 0.979 ± 0.083
NP40-soluble protein abundance (A0A0A0MSG2|J3KNW4|Q14192; concentration: 10mM): 0.947 ± 0.035
NP40-soluble protein abundance (A0A0U1RRH6|O94880; concentration: 1mM): 1.02 ± 0.036
NP40-soluble protein abundance (A0A0U1RRH6|O94880; concentration: 2mM): 1.07 ± 0.03
NP40-soluble protein abundance (A0A0U1RRH6|O94880; concentration: 4mM): 1.14 ± 0.025
NP40-soluble protein abundance (A0A0U1RRH6|O94880; concentration: 6mM): 1.21 ± 0.017
NP40-soluble protein abundance (A0A0U1RRH6|O94880; concentration: 8mM): 1.27 ± 0.035
NP40-soluble protein abundance (A0A0U1RRH6|O94880; concentration: 10mM): 1.36 ± 0.092
NP40-soluble protein abundance (ACOX3; concentration: 1mM): 0.977 ± 0.053
NP40-soluble protein abundance (ACOX3; concentration: 2mM): 0.928 ± 0.076
NP40-soluble protein abundance (ACOX3; concentration: 4mM): 0.967 ± 0.031
NP40-soluble protein abundance (ACOX3; concentration: 6mM): 0.957 ± 0.057
NP40-soluble protein abundance (ACOX3; concentration: 8mM): 0.972 ± 0.07
NP40-soluble protein abundance (ACOX3; concentration: 10mM): 0.918 ± 0.089
NP40-soluble protein abundance (C9JI46|Q8N3X6|Q8N3X6-3; concentration: 1mM): 0.985 ± 0.021
NP40-soluble protein abundance (C9JI46|Q8N3X6|Q8N3X6-3; concentration: 2mM): 1.024 ± 0.0091
NP40-soluble protein abundance (C9JI46|Q8N3X6|Q8N3X6-3; concentration: 4mM): 1.01 ± 0.058
NP40-soluble protein abundance (C9JI46|Q8N3X6|Q8N3X6-3; concentration: 6mM): 0.992 ± 0.017
NP40-soluble protein abundance (C9JI46|Q8N3X6|Q8N3X6-3; concentration: 8mM): 0.952 ± 0.014
NP40-soluble protein abundance (C9JI46|Q8N3X6|Q8N3X6-3; concentration: 10mM): 1 ± 0.039

Source: the supplement of paper PMC6411743
